Rows were chosen to be rich in hits. Some 12% of all compounds tested hit in one or more screens of this group.
AmpC inh detg = blocks E. coli AmpC beta-lactamase in detergent assay. hit rate 0.041% among 370,000. P00811. AID 485294. AmpC hydrolysis of nitrocefin, absorbance 480 nm, 0.01% Triton. Potency, µM (titrated, usually from 114 µM), for inactives: at the top dose activity change, negative = inhibition, hits mostly inhibitors;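 further: 0% = no-compound wells and -100% = no-enzyme wells; nearly all actives have a fitted effect of over 25% in size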
Target sequence (P00811 whole entry, looked up): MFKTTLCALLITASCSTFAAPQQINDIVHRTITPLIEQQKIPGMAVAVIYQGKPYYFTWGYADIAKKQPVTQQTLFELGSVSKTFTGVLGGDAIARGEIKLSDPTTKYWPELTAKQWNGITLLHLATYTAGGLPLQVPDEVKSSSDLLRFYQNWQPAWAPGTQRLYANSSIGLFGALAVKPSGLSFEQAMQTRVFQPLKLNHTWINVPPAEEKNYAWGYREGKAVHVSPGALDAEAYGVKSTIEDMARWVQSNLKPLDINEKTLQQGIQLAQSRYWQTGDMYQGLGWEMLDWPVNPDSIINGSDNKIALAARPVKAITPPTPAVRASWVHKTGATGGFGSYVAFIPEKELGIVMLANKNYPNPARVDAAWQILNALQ
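20 mM phosphate pH 7.0 + 0.01% (detergent screen) or 0.0001% Triton X-100; 5.3 nM AmpC reagent; cpd preinc 15 min RT; nitrocefin (800 uM stock) to start; A480 q20 s × 4 min; Activity was normalised to no-enzyme and no-compound control wells.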
AmpC no deterg = AmpC beta-lactamase inhibition without detergent; Potency, µM (titrated, usually from 57.1 µM), without a hit: top-dose activity change, negative = inhibition, most hits filed as inhibitors; P00811; AmpC nitrocefin hydrolysis, absorbance 480 nm, 0.0001% Triton; hit rate 0.52% among 330,000;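 further: plate controls were no compound for no effect and no enzyme for full effect; nearly all actives have a fitted effect of over 20% in size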
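AmpC (5.3 nM in the dispensed reagent) in 20 mM phosphate pH 7.0 with 0.01% (detergent screen) or 0.0001% Triton X-100 was preincubated with compounds for 15 min at room temperature. Nitrocefin was then added from an 800 uM solution, and hydrolysis was followed at 480 nm.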
Sm TGR block = blocks Schistosoma mansoni thioredoxin glutathione reductase; Q962Y6; purified TGR, DTNB reduction, TNB absorbance 405 nm; Potency, µM (top dose mostly 114 µM), without a hit: at the top dose activity change, negative = inhibition, actives largely listed as inhibitors; hit rate 3% among 360,000; AID 485364; further: on the % scale 0 is the no-effect control and ±100 the full control effect; nearly all actives have a fitted effect of over 60% in size
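First, TGR (20 nM dispensed) and NADPH were mixed with compound. Second, a 15 min room-temperature incubation followed. Third, further NADPH and then DTNB were added to start the reaction. Finally, TNB absorbance was monitored kinetically.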
SARS PLP yeast = blocks SARS-CoV papain-like protease in a yeast assay | S. cerevisiae expressing SARS-CoV PLpro, growth rescue | hit rate 0.19% among 330,000 | AID 485353 | Potency, µM (doses to about 32.9 µM), for inactives: at the top dose activity, positive = growth rescue, usual class: activators; calls by dose curve; further: 0% is about no effect; nearly all actives have a fitted effect of over 55% in size
Pf growth 48h = P. falciparum growth inhibition at 48 hours (one generation). AID 504832. hit rate 5.9% among 310,000. Potency, µM (doses to about 28.7 µM), for inactives: at the highest dose activity change, negative = inhibition, actives largely listed as inhibitors. P. falciparum luciferase growth in erythrocytes, 48 h; further: on the % scale 0 is the no-effect control and ±100 the full control effect
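Luciferase-expressing parasites in RBCs, 2% Hct / 0.1% parasitemia final; RPMI 1640 + 0.5% Albumax; 37 C, 5% CO2, one generation; luminescence read-out, lower signal = inhibition.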
Pf growth 96h = inhibits malaria parasite growth, 96 h; P. falciparum luciferase reporter growth, 96 h; Potency, µM (series often up to 28.7 µM), inactives show at the top dose activity change, negative = inhibition, usual class: inhibitors; hit rate 6.9% among 320,000; AID 504834; further: on the % scale 0 is the no-effect control and ±100 the full control effect
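Two-generation exposure (96 h) targets delayed-death phenotype. Reporter parasites carrying integrated firefly luciferase, in red cells at 2% hematocrit and 0.05% parasitemia final, kept at 37 C, 5% CO2; luminescence loss indicates inhibition.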
The depositor's hits bear a star; ? = inconclusive; · = not tested or not shown; [ ] = another dose, or the depositor's remark. Unless noted, the call rests on the fitted dose curve; in most records, active means well fitted curve in the direction sought with a large enough effect; inconclusive means small, poorly fitted or top-dose-only effect, or another doubt; inactive means no such curve, though single readings can be large; an effect the other way counts as inactive or inconclusive. Potency means the concentration at half of the fitted maximal effect.

SMILES	AmpC inh detg	AmpC no deterg	Sm TGR block	SARS PLP yeast	Pf growth 48h	Pf growth 96h
CCCN(CCC)CCCNC(=O)C1c2cc(OC)c(OC)cc2C(=O)N(C)C1c1cccs1 (configuration not stated)	2.1%	4.3%	-23.8%	1.3%	·	28.2%
COc1ccc(-c2noc(N3CCCC(C(=O)Nc4ccc(F)cc4F)C3)n2)cc1 (configuration not stated)	-6.4%	-18.9%	1.0%	-0.4%	21.1%	9.28µM*
CCOc1ccc2[nH]c3c(NCCO)ncnc3c2c1	0.1%	-24.7%	-8.2%	-1.4%	10.7%	11.7%
C=CCOc1cccc(/C=N/NC(=O)CN(c2cc(Cl)ccc2OC)S(=O)(=O)c2ccc(C)c([N+](=O)[O-])c2)c1	?	-43.4%	-14.6%	-9.7%	?	1.17µM*
COc1ccc(/C=N/n2c(-c3n[nH]c4c3CCC4)n[nH]c2=S)cc1	-8.8%	-37.6%	1.2%	-0.7%	2.1%	?
CCCOC(=O)c1ccc(NC(=O)C(CC)CC)cc1	?	-16.2%	-6.6%	-9.2%	88.8%	1.5%
Cc1ccc(S(=O)(=O)CC(=O)Nc2nc3c(C)cc(C)cc3s2)cc1	0.5%	·	-5.4%	·	·	·
O=C(Nc1cccc([N+](=O)[O-])c1)C12CC3CC(C1)CC(n1cnc([N+](=O)[O-])n1)(C3)C2	3.0%	-9.0%	-27.6%	-6.7%	-20.3%	?
Cc1cccc(NC(=O)CSc2nnc(CNC(=O)c3ccco3)o2)c1	-10.8%	-11.6%	-2.2%	-4.9%	21.0%	10.4µM*
COCCC1CCCCN1C(=O)c1cc(COc2cccc(C(C)=O)c2)on1 (configuration not stated)	-1.4%	61.1%	-20.5%	?	-1.6%	5.4%
CC(=O)c1ccc(N/N=C2/CCCNC2=O)cc1	-2.3%	-18.2%	-2.7%	0.5%	?	-10.1%
Cc1ccc(C)c(Nc2ncccc2C(=O)NCc2cccs2)c1	-10.6%	-24.8%	5.9%	-58.9%	12.6%	9.28µM*
CN(C)c1ccc(-c2nn3c(C4CCCCC4)nnc3s2)cc1	1.0%	-8.8%	4.4%	0.0%	-5.4%	?
CCOC(=O)N1CCC(NC(=O)CCC(=O)c2ccccc2)CC1	0.1%	-18.1%	-2.2%	2.9%	-9.4%	8.28µM*
CC(C)C1Cc2[nH]c(=O)c(C(=O)O)cc2CO1 (configuration not stated)	?	-43.4%	0.7%	-0.2%	-12.2%	-4.4%
Cc1cc2oc(=O)cc(CN3CCN(Cc4ccccc4)CC3)c2cc1O	-2.1%	-2.4%	-19.3%	1.6%	9.28µM*	?
Cc1ccc(-c2nc(=S)c3c(n2Cc2ccco2)CC(C)(C)OC3)cc1	-13.8%	0.0%	-18.5%	0.4%	?	8.28µM*
CN(CCNC(=O)c1cccc(N2CCCC2=O)c1)Cc1ccccc1	?	-16.6%	-22.0%	4.9%	·	44.0%
COc1ccc2[nH]c3c(NCCN4CCCCC4)ncnc3c2c1	-4.8%	-5.4%	1.8%	1.4%	2.08µM*	20.1%
O=C(NNS(=O)(=O)c1ccccc1)c1csc(-c2cccnc2)n1	-3.5%	-25.3%	-9.0%	0.0%	-10.3%	?
Cc1ccc(CNC(=O)CCCCCNc2nc(=S)[nH]c3ccccc23)cc1	-11.5%	-26.5%[11.4 µM]	-2.6%	0.6%	?	?
COC(=O)c1c(C)[nH]c(C(=O)/C=C/c2ccccc2F)c1C	-2.2%	-7.9%	11.5%	-0.1%	147.6%	161.5%
O=C(CCCCCN1C(=O)C2C3C=CC(C3)C2C1=O)Nc1nccs1 (configuration not stated)	?	-1.2%	-11.7%	?	·	2.33µM*
COc1ccc(/C(O)=C/c2nc3ccc(C(=O)NCCc4cccc(C)c4)cc3[nH]c2=O)cc1OC	?	-23.7%	4.6%	0.1%	4.65µM*	?
Cc1cccc(-c2nc(=S)c3c(n2Cc2ccco2)CCCC3)c1	?	-13.5%	20µM*	0.3%	-21.5%	·
SMILES	AmpC inh detg	AmpC no deterg	Sm TGR block	SARS PLP yeast	Pf growth 48h	Pf growth 96h
O=C(NCCCn1ccnc1)c1cc(-c2cccnc2)nc2ccc(Br)cc12	-4.8%	41.1%	8.2%	-2.2%	11.7µM*	1.47µM*
C=C(C)C(=O)NNc1ccccc1	?	-1.2%[11.4 µM]	1.58µM*	-0.8%	28.0%	4.0%
Cn1c(=O)c(C(=O)Nc2cnccn2)c(O)c2ccccc21	-16.0%	-13.4%	-1.6%	1.6%	23.1%	?
O=C(CN(CCc1ccccc1)C(=O)c1csnn1)NCc1ccc(F)cc1	-4.7%	-1.8%	6.0%	-21.0%	6.4%	-1.2%
COc1ccccc1CN1CCCC(N2CCN(c3ccccc3OC)CC2)C1 (configuration not stated)	?	-15.3%	-13.1%	12.4%	-6.8%	4.65µM*
CCCCOC(=O)Nc1cc(C(=O)OC)ccc1C(=O)OC	0.1%	27.9%	4.1%	-3.3%	10.4µM*	?
COc1ccc(-c2noc(Cn3cc(S(=O)(=O)N4CCCC4)ccc3=O)n2)cc1	?	-19.6%	4.9%	-2.1%	?	-24.7%
Cc1cccc2[nH]c3c(N4CC=C(c5ccc(F)cc5)CC4)ncnc3c12	13.5%	-29.7%	11.4%	-4.7%	10.4µM*	?
CCc1c(C)sc2c1CCN(C(=O)Nc1cc(C)ccc1OC)C2c1ccc(F)cc1 (configuration not stated)	20.6%	·	7.7%	·	·	·
Cc1ccccc1-n1nc2c(c1NC(=O)C1CCCC1)CS(=O)(=O)C2	8.7%	-6.1%	-2.0%	6.1%	1.3%	12.5%
O=C(Cn1c(=O)c2sccc2n(CC(=O)Nc2ccc(Cl)cc2Cl)c1=O)NCCc1ccccc1	21.6%	·	4.6%	·	·	·
COc1cc(/C=C(/C#N)c2nc3ccccc3c(=O)[nH]2)ccc1O	6.9%	28.2µM*	0.4%	5.7%	24.8%	?
Cc1ccccc1NC(=O)NCCCCc1ccccc1	0.2%	-28.4%	12.8%	-6.9%	?	-91.4%
CCOc1ccc(C(=O)OCC(=O)N2CCOCC2)cc1OCC	?	0.5%	-0.7%	-1.0%	32.6%	19.8%
O=C(NCCCN1CCOCC1)c1cc(-c2cccc(Br)c2)nc2ccccc12	-6.7%	218.5%	-3.8%	·	?	?
Cc1ccn(CC(=O)N2CCCC(N3CCN(c4ccccc4F)CC3)C2)n1 (configuration not stated)	?	-24.2%	-20.7%	-3.5%	10.6%	13.1µM*
COc1ccccc1CCNC(=O)CSc1nnc2ccc(-c3ccncc3)nn12	3.6%	14.4%	5.0%	-2.3%	5.1%	?
CC1(OC(=O)C2CCCC2)C(=O)C=C2C=C(c3ccsc3)N(CCCCO)C=C2C1=O (configuration not stated)	2.0%	52.6%	-19.4%	-1.4%	?	?
CCCCCCc1cc2cc(C(=O)Nc3cccc(OC)c3)c(=O)oc2cc1O	-7.8%	-22.4%	-19.9%	2.9%	?	18.3%

Assay outcomes: PubChem, National Center for Advancing Translational Sciences (NCATS)
